Experimental data as given in PubChem BioAssay.
Active and inactive are the calls of the source.

What was measured:
[1] = test system: Plasmodium falciparum Sir2 (PF13_0152, Sir2A); assay: Plasmodium falciparum Sir2A binding compounds – biochemical, small-molecule microarray, 635 nm fluorescence, primary screen (AID 1098); settings: fluorescence 635 nm, higher = more signal;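 further: score merges spot fluorescence intensity with its signal-to-noise ratio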
[2] = probe aDKK1 binding to arrayed compounds – biochemical, biotinylated probe, 635/667 nm fluorescence, primary screen (AID 1099); settings: small-molecule microarray, higher = more signal;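 further: score merges 667nm spot fluorescence with signal to noise across triplicate slides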
[3] = probe aCHRDL2 binding to arrayed compounds – biochemical, biotinylated probe, 635/667 nm fluorescence, primary screen (AID 1100); settings: small-molecule microarray, higher = more signal
[4] = change in splice reporter luminescence, either direction, cell-based, HEK293, spliceosome inhibition project, primary screen (AID 1101); settings: HEK293 splicing luciferase reporter, 24 h, higher = more signal, called active from +8 up or from −8 down;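 further: HEK293 cells carrying a splicing-competent luciferase reporter gene; test concentration not given here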
[5] = target: Fibroblast growth factor 10 (Homo sapiens) (UniProt O15520); assay: compounds binding fibroblast growth factor 10 – biochemical, small-molecule microarray, 635 nm fluorescence, primary screen (AID 1102); settings: FGF10 binding, fluorescence 635 nm, higher = more signal
[6] = test system: glycogen synthase kinase-3 (GSK3A per assay name; protocol says GSK3B); assay: compounds binding glycogen synthase kinase-3 – biochemical, small-molecule microarray, 635 nm fluorescence, GSK3A, primary screen (AID 1103); settings: fluorescence 635 nm, higher = more signal; further: the record names both GSK3A and GSK3B
[7] = target: Epidermal growth factor receptor (Homo sapiens) (UniProt P00533); assay: compounds binding epidermal growth factor receptor – biochemical, small-molecule microarray, 635 nm fluorescence, primary screen (AID 1104); settings: EGFR binding, higher = more signal;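 further: score merges 667 nm emission intensity with spot signal to noise over triplicate slides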
[8] = target: Follistatin-related protein 3 (Homo sapiens) (UniProt O95633); assay: compounds binding follistatin-related protein 3 – biochemical, small-molecule microarray, 635 nm fluorescence, primary screen (AID 1105); settings: FSTL3 binding, higher = more signal;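 further: score merges emission near 667 nm and signal to noise per printed spot across three slides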
[9] = target: Dickkopf-related protein 1 (Homo sapiens) (UniProt O94907); assay: small molecules binding DKK1 protein – biochemical, small-molecule microarray, 635 nm fluorescence scan, primary screen (AID 1106); settings: higher = more signal;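 further: score merges emission near 667 nm with signal to noise over three replicate slides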
[10] = test system: Inhibin beta A chain (activin A); assay: small molecules binding activin A – biochemical, small-molecule microarray, 635 nm fluorescence scan, primary screen (AID 1107); settings: INHBA, higher = more signal;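 further: mouse activin A protein probed at 4.33 µg/mL on printed slides; score merges bound-protein fluorescence near 667 nm with spot signal-to-noise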
[11] = test system: Human papillomavirus type 1a protein E7 (residues 44-93); assay: small molecules binding HPV E7 44-93 – biochemical, small-molecule microarray, residues 44-93, 635 nm fluorescence, primary screen (AID 1108); settings: fluorescence 635 nm, higher = more signal;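 further: E7 fragment applied at 1 µg/mL in TBST for 1 h at 4 C; score combines spot fluorescence with its signal to noise ratio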
[12] = hepatitis C replication reporter changes, two-sided – Huh7 cells, luciferase reporter, HCV replication inhibitor project, primary screen (AID 1109); settings: Huh7 HCV replicon luciferase reporter, 48 h; higher = more signal;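 further: huh7 hepatoma cells harbouring a luciferase neomycin HCV replicon reporter; luciferase luminescence as measure of HCV replicon replication; test concentration not given here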
[13] = target: Left-right determination factor 2 (Homo sapiens) (UniProt O00292); assay: small molecules binding LEFTY2 protein – biochemical, small-molecule microarray, 635 nm fluorescence scan, primary screen (AID 1110); settings: higher = more signal
[14] = target: Calmodulin-1 (Homo sapiens) (UniProt P0DP23); assay: small molecules binding calmodulin-1 with EGTA – biochemical, small-molecule microarray, Cy5-labelled CALM1, profiling panel (AID 1111); settings: Cy5-CALM1 binding fluorescence, higher = more signal;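 further: labelled calmodulin applied in Tris saline Tween buffer holding calcium plus EGTA and DTT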
[15] = target: Calmodulin-1 (Homo sapiens) (UniProt P0DP23); assay: small molecules binding Ca-loaded calmodulin-1 – biochemical, small-molecule microarray, Cy5-labelled CALM1, plus calcium, artefact control for SMM control-protein annotation, profiling panel (AID 1112); settings: Cy5-CALM1 binding fluorescence, higher = more signal;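 further: score merges spot fluorescence with signal to noise from triplicate slides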
[16] = probe aWnt5a binding to arrayed compounds – biochemical, biotinylated probe, 635/667 nm fluorescence, primary screen (AID 1113); settings: small-molecule microarray, higher = more signal;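 further: score merges 667 nm fluorescence intensity with signal-to-noise per printed feature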
[17] = probe aShh binding to arrayed compounds – biochemical, biotinylated probe, 635/667 nm fluorescence, primary screen (AID 1114); settings: small-molecule microarray, higher = more signal;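 further: probe is biotin-labelled aShh protein from a stem cell growth factor screen; measures binding of labelled protein to compounds printed on the slide; score merges feature fluorescence at 667 nm with signal-to-noise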
[18] = probe aNog binding to arrayed compounds – biochemical, biotinylated probe, 635/667 nm fluorescence, primary screen (AID 1115); settings: small-molecule microarray, higher = more signal;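 further: probe is biotinylated aNog protein used at 0.15 µg/mL for 1 h at 4 C; z-score combines 667 nm fluorescence of each spot with its signal to noise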
[19] = target: Torsin-1A-interacting protein 1 (Homo sapiens) (UniProt Q5JTV8); assay: compound microarray binding of lysate hLAP1 – cell lysate, small-molecule microarray, COS7 lysate, 635/667 nm fluorescence, primary screen (AID 1116); settings: 635 nm fluorescence, higher = more signal
[20] = target: Alpha-bungarotoxin (Bungarus multicinctus) (UniProt P60615); assay: compounds binding labelled alpha-BTX control protein – biochemical, small-molecule microarray, Alexa647 label, 635/667 nm fluorescence, artefact control for SMM control protein annotation, profiling panel (AID 1117); settings: alpha-BTX-A647 binding fluorescence, higher = more signal
Sequence of Alpha-bungarotoxin (Bungarus multicinctus) (P60615 whole entry, looked up): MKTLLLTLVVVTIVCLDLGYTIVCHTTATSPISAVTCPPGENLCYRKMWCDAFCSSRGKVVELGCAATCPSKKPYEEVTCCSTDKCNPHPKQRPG

Sequence of Left-right determination factor 2 (Homo sapiens) (O00292 whole entry, looked up): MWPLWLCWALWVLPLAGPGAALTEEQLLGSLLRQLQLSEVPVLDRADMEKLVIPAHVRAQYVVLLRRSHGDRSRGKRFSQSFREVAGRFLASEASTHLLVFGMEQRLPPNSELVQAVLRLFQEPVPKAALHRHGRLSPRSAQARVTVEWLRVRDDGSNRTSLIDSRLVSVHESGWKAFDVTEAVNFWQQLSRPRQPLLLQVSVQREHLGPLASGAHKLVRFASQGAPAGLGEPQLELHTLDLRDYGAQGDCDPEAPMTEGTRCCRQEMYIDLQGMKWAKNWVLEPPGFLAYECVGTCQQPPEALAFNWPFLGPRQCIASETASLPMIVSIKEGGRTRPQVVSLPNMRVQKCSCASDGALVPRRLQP
Sequence of Torsin-1A-interacting protein 1 (Homo sapiens) (Q5JTV8 whole entry, looked up): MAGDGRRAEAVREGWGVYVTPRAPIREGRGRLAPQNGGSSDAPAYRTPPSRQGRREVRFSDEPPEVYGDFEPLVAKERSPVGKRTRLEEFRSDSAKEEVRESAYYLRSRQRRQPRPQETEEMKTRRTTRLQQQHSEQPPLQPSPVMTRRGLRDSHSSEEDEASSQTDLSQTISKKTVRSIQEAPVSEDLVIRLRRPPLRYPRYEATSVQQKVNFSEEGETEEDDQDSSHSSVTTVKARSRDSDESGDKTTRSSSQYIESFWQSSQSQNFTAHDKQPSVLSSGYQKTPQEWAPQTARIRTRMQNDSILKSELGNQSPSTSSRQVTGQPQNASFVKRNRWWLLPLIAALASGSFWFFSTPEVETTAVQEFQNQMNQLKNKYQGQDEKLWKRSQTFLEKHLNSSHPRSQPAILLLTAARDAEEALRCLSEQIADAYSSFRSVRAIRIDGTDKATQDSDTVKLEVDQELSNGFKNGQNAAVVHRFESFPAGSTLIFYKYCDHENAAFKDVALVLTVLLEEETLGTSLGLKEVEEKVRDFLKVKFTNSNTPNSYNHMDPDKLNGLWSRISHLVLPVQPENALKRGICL
Sequence of Follistatin-related protein 3 (Homo sapiens) (O95633 whole entry, looked up): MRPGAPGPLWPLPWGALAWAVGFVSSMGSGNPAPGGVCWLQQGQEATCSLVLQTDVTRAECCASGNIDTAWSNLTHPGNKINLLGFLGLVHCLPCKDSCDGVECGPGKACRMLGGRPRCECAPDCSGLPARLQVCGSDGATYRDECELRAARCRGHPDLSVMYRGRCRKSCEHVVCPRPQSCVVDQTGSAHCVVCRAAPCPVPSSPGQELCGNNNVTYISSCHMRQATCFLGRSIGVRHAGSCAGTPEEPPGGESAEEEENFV
Sequence of Epidermal growth factor receptor (Homo sapiens) (P00533 whole entry, looked up): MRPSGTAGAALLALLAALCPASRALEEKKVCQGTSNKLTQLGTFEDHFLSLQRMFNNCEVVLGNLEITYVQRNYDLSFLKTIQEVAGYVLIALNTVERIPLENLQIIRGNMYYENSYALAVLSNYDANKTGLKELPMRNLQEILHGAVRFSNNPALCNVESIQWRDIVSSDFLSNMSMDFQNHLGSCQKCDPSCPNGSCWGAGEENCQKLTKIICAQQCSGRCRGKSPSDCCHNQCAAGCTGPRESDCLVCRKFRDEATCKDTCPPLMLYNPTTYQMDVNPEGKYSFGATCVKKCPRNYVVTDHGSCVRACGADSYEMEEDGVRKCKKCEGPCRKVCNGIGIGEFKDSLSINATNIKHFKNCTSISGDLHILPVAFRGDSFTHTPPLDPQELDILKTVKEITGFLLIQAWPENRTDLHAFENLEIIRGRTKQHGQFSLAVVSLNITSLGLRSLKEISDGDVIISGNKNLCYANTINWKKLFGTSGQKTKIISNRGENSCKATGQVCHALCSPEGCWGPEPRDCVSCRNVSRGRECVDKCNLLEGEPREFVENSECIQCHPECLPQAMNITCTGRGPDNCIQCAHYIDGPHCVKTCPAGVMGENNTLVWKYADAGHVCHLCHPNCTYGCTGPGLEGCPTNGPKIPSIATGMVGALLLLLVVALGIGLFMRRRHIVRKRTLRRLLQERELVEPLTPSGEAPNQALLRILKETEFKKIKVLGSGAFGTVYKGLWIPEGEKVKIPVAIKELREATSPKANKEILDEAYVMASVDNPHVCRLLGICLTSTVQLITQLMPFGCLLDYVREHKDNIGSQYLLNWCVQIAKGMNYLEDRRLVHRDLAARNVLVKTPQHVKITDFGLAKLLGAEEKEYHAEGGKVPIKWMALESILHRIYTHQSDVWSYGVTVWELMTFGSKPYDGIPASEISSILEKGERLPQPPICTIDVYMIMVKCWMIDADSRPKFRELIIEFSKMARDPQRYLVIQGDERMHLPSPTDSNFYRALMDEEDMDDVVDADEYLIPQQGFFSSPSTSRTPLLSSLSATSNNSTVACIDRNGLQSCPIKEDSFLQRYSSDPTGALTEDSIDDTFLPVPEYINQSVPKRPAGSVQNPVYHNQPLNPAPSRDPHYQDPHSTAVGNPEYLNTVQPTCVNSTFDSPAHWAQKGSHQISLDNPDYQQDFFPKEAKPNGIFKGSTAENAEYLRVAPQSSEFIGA
Sequence of Dickkopf-related protein 1 (Homo sapiens) (O94907 whole entry, looked up): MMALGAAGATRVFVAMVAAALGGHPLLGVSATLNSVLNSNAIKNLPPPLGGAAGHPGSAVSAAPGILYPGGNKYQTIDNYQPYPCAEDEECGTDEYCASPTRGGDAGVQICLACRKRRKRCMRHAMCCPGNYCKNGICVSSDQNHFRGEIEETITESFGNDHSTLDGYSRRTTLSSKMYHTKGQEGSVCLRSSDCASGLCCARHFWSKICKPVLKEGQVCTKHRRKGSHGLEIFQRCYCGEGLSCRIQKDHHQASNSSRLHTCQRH
Sequence of Fibroblast growth factor 10 (Homo sapiens) (O15520 whole entry, looked up): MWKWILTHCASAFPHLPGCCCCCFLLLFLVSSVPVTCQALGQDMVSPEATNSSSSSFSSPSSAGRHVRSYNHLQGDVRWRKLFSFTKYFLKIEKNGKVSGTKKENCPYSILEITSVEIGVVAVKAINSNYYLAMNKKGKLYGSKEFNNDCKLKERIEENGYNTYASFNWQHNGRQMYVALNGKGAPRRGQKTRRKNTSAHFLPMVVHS

| SMILES | composite z-score [1] | composite z-score [2] | composite z-score [3] | z-score [4] | composite z-score [5] | composite z-score [6] | composite z-score [7] | composite z-score [8] | composite z-score [9] | composite z-score [10] | composite z-score [11] | z-score [12] | composite z-score [13] | composite z-score [14] | composite z-score [15] | composite z-score [16] | composite z-score [17] | composite z-score [18] | composite z-score [19] | composite z-score [20] |
| --- | --- | --- | --- | --- | --- | --- | --- | --- | --- | --- | --- | --- | --- | --- | --- | --- | --- | --- | --- | --- |
| CO[C@@H]1COC(=O)[C@@H]2CCCN2C(=O)CC=C[C@@H](C)[C@H](OC)COC(=O)[C@@H]2CCCN2C(=O)CC=C[C@H]1C | 1.29 | -0.875 | -1.33 | -0.481 (inactive) | 0.546 | 0.171 | 0.992 | 1.19 | 1.27 | 1.43 | -0.699 | 0.47 | 0.402 | -1.35 | -2.31 | -0.156 | -0.2 | -0.201 | -0.233 | -1.09 |
| C=CCC1=C[C@H]2[C@H]([C@@H]3C=C[C@]2(CC=C)C(=O)[C@]32CO2)[C@@]2(CO2)C1=O | 1.29 | -0.354 | -0.69 | -0.414 (inactive) | 1.14 | -0.0104 | 1.58 | 1.31 | 1.8 | 1.9 | -0.763 | -4.15 | 1.24 | -1.06 | -2.27 | 0.133 | -0.1 | 2.17 | 0.163 | 0.345 |
| [N-]=[N+]=Nc1ccccc1C[C@@]1(C(=O)N2CCOCC2)N=C(c2ccc(OCCCO)cc2)O[C@@H]1c1ccccc1N=[N+]=[N-] | 0.668 | 1.35 | 1.13 | 0.144 (inactive) | 0.997 | 1.29 | 0.215 | 1.28 | 0.444 | 0.937 | 0.457 | -2.29 | 0.095 | 1.04 | 0.804 | -0.0398 | 0.102 | 0.293 | 0.842 | 2 |
| C=CCc1cccc([C@H]2N[C@H](C(=O)O)CC[C@@H]2C)c1 | 0.289 | -0.6 | -0.832 | -0.704 (inactive) | 0.219 | 0.706 | 0.793 | 0.778 | 1.22 | 1.12 | 0.175 | -0.222 | 0.956 | -0.962 | -1.26 | -0.232 | -0.271 | -0.539 | 0.0883 | -0.142 |
| CC/C=C/C(=O)N(C[C@@H]1CCCO1)[C@@H]1CC(C(=O)NCCO)=C[C@H](Oc2c(I)cc(CO)cc2OC)[C@H]1O | -0.251 | -0.154 | -0.162 | -1.44 (inactive) | 0.541 | -0.208 | 0.0798 | -0.434 | 0.554 | 0.0756 | -0.2 | -0.277 | 0.208 | -0.33 | 0.0262 | 0.497 | 0.138 | 0.124 | 0.371 | 0.515 |
| CO[C@H]1COC(=O)[C@@H](C)COC(=O)[C@H](Cc2ccccc2)NC(=O)CC=C[C@H]1C | 0.7 | -0.416 | -1.09 | -0.776 (inactive) | 0.457 | 0.0364 | 1.04 | 1.06 | 1.5 | 1.15 | 0.334 | -0.082 | 0.726 | -1.69 | -1.8 | -0.135 | -0.143 | -0.454 | -0.115 | 0.0209 |
| O=C(CS)NCCCCCCNC(=O)[C@@H]1C[C@@H]2C(=O)N[C@@H](Cc3ccccc3)C(=O)N2[C@@H]1c1ccc(O)cc1 | 1.6 | -0.0356 | 0.307 | -0.376 (inactive) | 1.03 | 1.32 | 0.411 | 1.19 | 1.18 | 0.617 | 1.45 | -0.144 | 0.621 | 2.31 | -0.23 | 0.0179 | -0.177 | -0.443 | 1 | 1.7 |
| CO[C@H]1COC(=O)[C@H](CCSC)NC(=O)CC=C[C@@H](C)COC(=O)[C@@H](OCc2ccccc2)C=C[C@@H]1C | 0.979 | 0.981 | -1.41 | -0.342 (inactive) | 0.485 | 0.743 | 0.574 | 1.15 | 2 | 0.397 | -0.457 | -0.704 | 1.23 | -0.86 | -1.6 | -0.182 | -0.1 | -0.541 | -0.0258 | -0.414 |
| CCCC=C(CCC)[C@@H](NS(=O)(=O)c1ccc(-c2ccccc2)cc1)c1ccc(C(=O)OC)cc1 | -0.127 | 0.224 | 0.516 | -2.72 (inactive) | -0.632 | -0.84 | -0.243 | -0.875 | -0.422 | 0.573 | 0.17 | -1.35 | 0.0185 | 0.601 | 0.581 | -0.104 | 0.0796 | 0.119 | 0.756 | -0.214 |
| COCCOC(=O)N1C(=O)[C@@]2(c3cc(C#CCNC(N)=O)ccc31)[C@H](c1ccc(OCCO)cc1)N1[C@H](c3ccccc3)[C@H](c3ccccc3)OC(=O)[C@H]1[C@@H]2C(=O)Nc1nc2ccccc2s1 | 0.337 | 0.997 | 0.88 | 0.0697 (inactive) | 0.574 | -0.289 | 0.0231 | 1.01 | 1 | 0.926 | 0.376 | -1.11 | 1.24 | 0.669 | 0.701 | 0.0136 | 0.187 | 0.402 | 0.114 | 1.37 |
| CCCN1C(=O)[C@@]2(CCS(=O)(=O)c3ccccc3)N=C(c3ccc(OCCCO)cc3)O[C@H]2c2ccccc21 | 0.915 | 0.164 | 0.827 | 0.597 (inactive) | 0.736 | 1.31 | 0.279 | 0.998 | 0.503 | 0.96 | 1.45 | -2.08 | 0.224 | 0.248 | -0.598 | -0.0721 | -0.0234 | -0.269 | 0.307 | 1.01 |
